D2 PAM-1: HTS Assay for Positive Allosteric Modulators of the Human D2 Dopamine Receptor: Primary Screen for Potentiators. HEK293 T-REx D2, calcium flux, EC20 dopamine potentiation. hit rate 0.34% among 340,000. potentiation, % at 10 µM. AID 485347, 2010;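 active = potentiation over 3 SD above the plate norm, cut at about 30% in these data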; note: 0% is about no effect
Target sequence (P14416 whole entry, looked up): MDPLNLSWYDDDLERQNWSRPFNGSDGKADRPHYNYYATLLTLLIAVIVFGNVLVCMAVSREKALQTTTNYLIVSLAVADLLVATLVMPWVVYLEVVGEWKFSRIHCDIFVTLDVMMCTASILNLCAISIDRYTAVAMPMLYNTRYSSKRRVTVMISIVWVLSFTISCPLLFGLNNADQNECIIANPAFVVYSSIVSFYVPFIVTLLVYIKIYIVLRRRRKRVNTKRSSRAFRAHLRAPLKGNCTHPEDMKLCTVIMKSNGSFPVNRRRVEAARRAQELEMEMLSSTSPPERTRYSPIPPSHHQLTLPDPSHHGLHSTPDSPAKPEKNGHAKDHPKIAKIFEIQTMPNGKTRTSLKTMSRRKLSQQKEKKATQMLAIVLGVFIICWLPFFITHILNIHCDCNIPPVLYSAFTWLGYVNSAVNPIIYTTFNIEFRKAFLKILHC
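Cells plated with tetracycline inducer and held overnight at 30 C; calcium dye loaded 30–90 min at room temperature; baseline taken, compound added and read 180 s; EC20 dopamine then added and read 180 s.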
D2 ag-1: HTS Assay for Allosteric Agonists of the Human D2 Dopamine Receptor: Primary Screen for Agonists. AID 485358, 2010. hit rate 0.53% among 340,000. activation, % at 2 µM. HEK293 T-REx D2 cells, calcium flux agonist mode. D(2) dopamine receptor (Homo sapiens), P14416;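 active = activation over 3 SD above normal in the single-dose calcium agonist read, cut at about 30% in these data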; note: 0% is about no effect
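HEK293 Trex D2 cells, tetracycline-induced, o/n 30 C 5% CO2; no-wash Ca dye, RT 30–90 min; 10-cycle baseline, 23 nl cpd added, kinetic Ca read 180 s; agonist hits = positive Ca response.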
D2 antagonist: HTS Assay for Allosteric Antagonists of the Human D2 Dopamine Receptor: Primary Screen for Antagonists; HEK293 TREx D2 cells, calcium flux, dopamine EC80; inhibition, % at 10 µM; hit rate 2% among 340,000; in the data active = inhibition above about 30%; inactive = below that, where a call was filed; note: 0% is about no effect
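Inhibition of EC80 dopamine-driven calcium flux, recorded kinetically, defines activity here; cells are a tetracycline-induced HEK293 T-REx line expressing force-coupled D2.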
D2 ag-2: Beta-Arrestin HTS for Positive Allosteric Modulators of the Human D2 Dopamine Receptor: Agonists; DiscoveRx PathHunter D2 beta-arrestin, luminescence, 90 min; 100% = 57 uM dopamine signal; activation, % (concentration not given with the values); hit rate 0.084% among 360,000; in the data active = activation above about 40%; inconclusive = between about 15% and that limit
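Agonist mode: compounds alone added to overnight-plated D2 PathHunter cells for 90 min at 37 C, with 57 uM final dopamine (EC100) defining full response. Beta-arrestin recruitment detected by chemiluminescent reagent, read after 1 h at ambient temperature.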
D2 PAM-2: Beta-Arrestin HTS for Positive Allosteric Modulators of the Human D2 Dopamine Receptor: Potentiators | DiscoveRx D2 beta-arrestin cells, luminescence, 90 min; 100% = 57 uM dopamine signal | potentiation, % (no concentration beside the values) | hit rate 0.23% among 360,000; in the data active = potentiation above about 50%; inconclusive = mostly about 30% to 49%
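PathHunter beta-arrestin assay in DiscoveRx D2 cells. Compounds were added with an EC20 of dopamine (50 nM final) for 90 min at 37 deg C. Luminescence was read 1 h after detection reagent, with 57 uM dopamine as the EC100 control.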
Active calls of the source: *; ? = inconclusive; nt = no result given. Rows were chosen to be rich in hits. Some 2.4% of all compounds tested hit in one or more screens of this group.

SMILES	D2 PAM-1	D2 ag-1	D2 antagonist	D2 ag-2	D2 PAM-2
CCn1nc(CC(=O)Nc2ccc(-n3cnnn3)c(C)c2)c2ccccc2c1=O	0.3	-0.8	0.9	-4.3	-6.6
CC(C)CNC(=O)NC(=O)COc1ncnc2sccc12	6.0	-0.2	37.2*	-1.7	0.8
COc1ccccc1C1CCN(c2ccc(CO)cc2[N+](=O)[O-])CC1	0.3	2.3	-11.1	1.3	-6.3
CSc1ccc(CN2CCN(CC=C(C)C)C(CCO)C2)cc1 (stereo not given)	-21.7	-0.4	33.0*	-4.0	-11.8
CCOC(=O)C1CCCN(C(=O)CSc2ccc(NC(C)=O)cc2)C1 (stereo not given)	-10.5	33.7*	-7.8	?	5.5
Cc1ccc(S(=O)(=O)N2CCc3cc(C(=O)Nc4c(C)cccc4C(C)C)ccc32)cc1	14.4	nt	nt	nt	nt
COc1ccccc1NC(=O)C(Cc1ccccc1)NS(=O)(=O)c1cccc2nsnc12 (stereo not given)	8.9	0.8	nt	nt	nt
CC(=O)c1sc(N/N=C\c2cccc(Br)c2)nc1C	6.9	2.5	-19.1	?	92.5*
O=c1cc(CSc2ccc(S(=O)(=O)N3CCCCC3)cn2)nc2sccn12	32.6*	-1.1	2.9	-1.9	-0.3
CCc1[nH]nc2c1C(c1ccc(C)o1)C(C#N)=C(N)O2 (stereo not given)	-8.2	0.4	63.9*	-2.1	11.1
CN(C)Cc1c(O)ccc2occ(C(=O)c3ccccc3)c12	53.7*	0.1	-25.0	2.2	-8.3
CCOc1cc(CNCCc2ccc(S(N)(=O)=O)cc2)ccc1OCc1ccccc1	41.4*	-0.1	4.0	-3.1	-9.7
O=C1N(CN2CCN(c3cccc(Cl)c3)CC2)c2ccccc2C12OCCCO2	-21.7	1.0	33.4*	-1.1	-17.1
CN(C(=O)c1ccc2c(c1)N(Cc1cccc(Cl)c1)C(=O)c1ccccc1S2(=O)=O)C1CCCCC1	8.5	0.4	nt	nt	nt
O=C1NCN(c2ccccc2)C12CCN(CCCC(c1ccc(F)cc1)c1ccc(F)cc1)CC2	-26.0	3.9	68.7*	-6.8	-32.5
Cc1c(N2C(=O)c3ccc4c5c(ccc(c35)C2=O)CC4)c(=O)n(-c2ccccc2)n1C	4.4	-0.2	-5.9	6.3	60.6*
CCOC(=O)C1CCCN(C(=O)c2cc(Cl)ccc2Cl)C1 (stereo not given)	-6.4	-0.8	30.8*	-0.2	1.5
COC(=O)c1ccc(O)cc1	-0.9	-0.6	-9.1	-0.5	0.3
CC(=O)N1CCN(c2ccc(NCc3ccc(C)s3)cc2)CC1	12.1	0.9	50.0*	?	5.1
O=C(Nc1ccccc1C(=O)O)c1cccc(NS(=O)(=O)c2ccc(Br)cc2)c1	nt	nt	nt	2.6	81.7*
O=C(O)c1cccnc1SCc1cccc(Cl)c1	-22.0	-1.2	44.6*	0.9	-29.0
COc1ccccc1-c1cc(C(=O)NC(C)c2ccccc2)no1 (stereo not given)	-26.4	0.5	60.8*	-0.6	-15.9
COC(=O)c1cc(NC(=O)c2ccc3c(c2)N(Cc2cccc(Cl)c2)C(=O)c2ccccc2S3=O)cc(C(=O)OC)c1 (stereo not given)	5.9	-0.1	nt	nt	nt
Cc1ccc(C2=CC(c3ccccc3F)n3c(nc4ccccc43)N2)cc1C (stereo not given)	9.3	0.6	nt	nt	nt
CC(C)=N/N=C1/NC(=O)C(CC(=O)Nc2cc(Cl)ccc2C)S1 (stereo not given)	-17.7	0.0	46.1*	-3.8	-36.0
SMILES	D2 PAM-1	D2 ag-1	D2 antagonist	D2 ag-2	D2 PAM-2
CS(=O)(=O)N1CCCC(C(=O)NCCCN2CCN(Cc3ccccc3)CC2)C1 (stereo not given)	2.3	-0.6	0.7	-2.4	-17.5
COc1ccc(NC(=O)C2(c3ccc(NC(=O)c4ccc(C)cc4)cc3)CCCC2)cc1	-4.3	-0.2	34.2*	0.4	8.4
CN(C(=O)COc1ccc(Br)cc1Cl)C1CCCCC1	-8.1	0.7	-8.9	-2.0	-11.2
CCC(c1nnnn1C1CCCC1)N1CCN(c2ccccc2)CC1 (stereo not given)	nt	2.2	52.1*	1.4	-8.2
CCOC(=O)c1c(Nc2ccccc2N)cc(C)nc1C	-0.8	0.1	9.0	0.7	8.9
COCCn1c(SCC#N)nnc1-c1ccc(OC)cc1	-19.9	-1.4	54.6*	2.1	-4.6
O=C(CCN1CCN(S(=O)(=O)c2ccc(F)cc2)CC1)Nc1ccccc1F	7.4	-0.4	-18.1	-1.1	-8.5
O=C(Nc1ccccc1)c1ccc2c(O)c(S(=O)(=O)c3ccc(Cl)cc3)c(=O)[nH]c2c1	-5.0	0.1	nt	nt	nt
Cn1c(CN2CCCC2)nc2cc(NS(=O)(=O)c3ccccc3)ccc21	-24.7	-0.6	67.4*	-3.4	-29.9
Cc1ccccc1CC(=O)NC1CCN(Cc2ccccc2)CC1	-37.4	0.3	56.1*	-1.0	-24.4
COc1cc2oc(=O)c(Br)c(C)c2c(OC)c1OC	-1.2	-1.3	39.1*	-1.2	-2.2
CCN(CCCNC(=O)c1cc(Nc2ccccc2OC)nc2ccccc12)c1cccc(C)c1	-3.4	0.2	nt	nt	nt
COc1ccc(NC(=O)CN2CCN(c3ccc(F)cc3)CC2)cc1Cl	-4.5	0.8	5.4	-3.3	-20.0
Cc1ccc(-c2noc(-c3nnn(CC(=O)Nc4cccc(C(F)(F)F)c4)c3N)n2)cc1	3.9	0.3	nt	nt	nt
O=C(CCc1nnc2n(Cc3ccc(Cl)cc3)c(=O)c3ccccc3n12)N1CCN(c2ccccn2)CC1	-2.4	-0.5	-19.1	4.6	-5.4
CC(C)(C)C(=O)CSc1nc2ccsc2c(=O)n1Cc1ccccc1Cl	7.8	-0.1	nt	nt	nt
COc1ccc(CC(=O)NCC2COc3ccccc3O2)cc1 (stereo not given)	3.8	0.0	-6.0	2.1	-1.2
CCc1noc(C)c1C(=O)NNC(=O)c1ccc(Br)cc1	-1.9	-0.4	36.7*	-6.3	-2.0
COc1ccc(-n2nc(C(=O)NCC(=O)NCCCN3CCCCCC3)c3ccccc3c2=O)cc1Cl	8.3	3.1	1.2	3.1	-8.8
COc1ccc(C(=O)c2cn(CC(=O)Nc3ccc4c(c3)OCCO4)c3ccc(OC)cc3c2=O)cc1	-10.3	0.8	nt	nt	nt
O=S(=O)(c1ccc(F)cc1)N(Cc1nc(-c2ccc(Cl)cc2)no1)C1CCCCC1	nt	0.5	nt	nt	nt
Cc1ccc(/C=N/NC(=O)CSc2nnc(-c3ccc(Cl)cc3)n2-c2ccccc2)o1	-0.6	-1.2	-19.3	?	87.6*
Cc1ccc(NC(=O)c2c(C)oc3ccc(O)c(CN4CCCCCC4)c23)cc1	8.6	-1.2	nt	nt	nt
O=C(NCc1ccc(Cl)cc1)C(=O)NCC(c1ccco1)S(=O)(=O)c1cccs1 (stereo not given)	nt	0.7	nt	nt	nt
